Measured values reported in ChEMBL document CHEMBL4513216, “Probing the Open Global Health Chemical Diversity Library for Multistage-Active Starting Points for Next-Generation Antimalarials” (ACS Infect Dis, 2020).
Screen size: about 69,000 compounds; about 8,600 (12%) showed an effect of 50% or more. This excerpt belongs to a sample that is enriched for strong results.

These compounds were tested on Plasmodium berghei (assay: Screen against P. berghei liver stage (PbLuc), transformed with Luciferase, at 10uM). Conditions: tested at 10 uM.
Type: functional, HepG2

SMILES | INHIBITION [%]
COCCN1CCc2ccc(=O)n(Cc3csc(C)n3)c2CC1 | -15.3
CCc1nc2n(n1)CC(NCc1cnn(-c3ccccc3)n1)CC2 (centres undefined) | 10.9165
Cc1cccc(C(=O)N2CCn3c(CN4CCN(C)CC4)cnc3C2)n1 | 68.4
N#Cc1ccc(CN2C(=O)c3ccccc3CS2(=O)=O)c(F)c1 | 15.2
CN(C)CCCNCCC(Cc1ccccc1)C1CCOC(C)(C)C1 (centres undefined) | 56.7
Fc1cccc(-c2nnn3c2COC(CNCc2cccs2)C3)c1 (centres undefined) | 1.9
CC(=O)Nc1ccc(-n2cncn2)c(F)c1 | -6.91
O=C(CCc1nc(-c2ccccn2)no1)N1CCCC1c1ccsc1 (centres undefined) | 7.08
COc1ccc2nc(CCNC(=O)c3cc(CC(C)C)no3)[nH]c2c1 | 55.5
CC(=O)N1CCC(NC(=O)c2ccccc2-n2cnnn2)CC1 | 35.9
c1ccc(C[C@H]2CN(C3CCOCC3)CC[C@H]2OCC2CC2)cc1 | -54.1
Cn1ccnc1CNC(=O)c1cncc(C2CCNCC2)n1 | 27.6
COc1cc(C(F)(F)F)sc1C(=O)O | 20.8
CN(Cc1ccc(F)cc1)C(=O)Nc1cccnc1N1CCCC1 | -2.33
CN(C)c1ccc(C(=O)N2CCCC2c2cnn(C)c2)cn1 (centres undefined) | -13.3
CNC(=O)C(CCSC)NC(=O)c1ccc2ccccc2n1 (centres undefined) | 19.1
C[C@H]1CN(CC2CCOCC2)C[C@@]12CCN(Cc1cccnc1)C2=O | 3.81
CN(CCN1CCCCCC1)c1nccc(N2CCC(O)C2)n1 (centres undefined) | 27.6
Fc1ccccc1CN1CCC(c2n[nH]c(C3CC3)n2)CC1 | -5.92
COc1ccc(C[C@H]2CN(C3CCOCC3)CC[C@@H]2OCC2CC2)cc1 | 29.7
CN(C)C(=O)Cn1cc(C(=O)NCCc2ccc(C(F)(F)F)cc2)nn1 | -25.9
CN(C)C(=O)N1C[C@@H](C(=O)NCc2ccco2)C[C@H]2OCC[C@H]21 | -28
COc1cc(C(=O)Nc2nc(C)no2)ccc1OC(F)F | 81.1

SMILES | INHIBITION [%]
Cc1ncsc1CN1CC[C@H]2OCC[C@@]2(C(=O)NC2CC2)C1 | -45.5
COc1ncc(CN2CC[C@@](C)(O)[C@H](Oc3cccc(F)c3)C2)cn1 | 37.9
CC(Cc1c(F)cccc1F)NC(=O)Nc1cnn(CC(N)=O)c1 (centres undefined) | 31.1
NC(=O)C1CCCN(Cc2ccc(C(=O)Nc3cnns3)cc2)C1 (centres undefined) | 40.15
Cc1cccc(C(=O)N(C)Cc2cc(Br)cs2)n1 | 37.1
CCCn1cc(C(=O)NCCC(=O)NC2CCCCC2)c(C)n1 | -5.12
CCOc1ccc(C(=O)CCC(=O)NCc2cncn2CC)cc1C | -5.59
CCn1cc(Cl)c(C(=O)NCc2cnn(C)c2)n1 | 3.46
CC(C)c1n[nH]c(C2CN(C(=O)COCC(F)(F)F)CCO2)n1 (centres undefined) | 31.6
O=C(NC[C@H]1OC[C@@H]2CCN(Cc3ccco3)C[C@@H]21)c1ccnnc1 | 6.72
CCn1nc(C)c2c1cnn2CC(=O)NC(C)c1cccc(OC)c1 (centres undefined) | 49.9
Cc1cn2c(=O)c(-c3ccnc(N[C@@H](C)CO)n3)cnc2s1 | 27.8
Cc1occc1C(=O)Nc1cnn(CCN2CCOCC2)c1 | -16.565
COCCN1CC[C@]2(CN(C(=O)c3ccc[nH]3)C[C@H]2C)C1=O | 61.3
CC(NC(=O)CCn1cccn1)c1ccc(-n2ccnn2)cc1 (centres undefined) | 10
C=C(Br)CN(C)C1CCN(CCc2ccccn2)CC1 | -9.37
Cc1ccc(C(=O)N2CC[C@H]3[C@@H]2CCC(=O)N3c2ccccc2)cn1 | 16.8
N#CC1COCCN1C(=O)c1ccc2cc[nH]c2c1 (centres undefined) | 53.3
CC(=O)N[C@@H]1Cc2ccccc2[C@H]1Nc1nnc(C2CC2)o1 | 52.6
COCCN(C)Cc1ccc(OC)c(OC(F)F)c1 | 26.8
Cn1cccc1CN1CCc2c(nc(-c3ccccn3)[nH]c2=O)C1 | 6.32
CC(C)N(CC(N)=O)Cc1cccc(Br)c1 | 16.6
CCc1noc(-c2cccc(OCC(=O)NC(C)C)c2)n1 | 48.7

SMILES | INHIBITION [%]
COc1ccc2c(c1)CN(Cc1ccco1)C(=O)CCN2CC(C)(C)O | 51.7
COc1cccc(-n2nc(C(C)=O)c(C(C)=O)c2C)c1 | -17
O=C(NCCn1nc(-n2cncn2)ccc1=O)c1ccsc1 | 6.12
CS(=O)(=O)c1cccc(C(N)c2ccc(Cl)cc2)c1 (centres undefined) | -53.2
CN(C)C(=O)NC1COC2(CCN(C(=O)Nc3ccccc3)CC2)C1 (centres undefined) | 42.1
CC[C@@H]1N(Cc2ccoc2)CCC[C@]12CCC(=O)N2CCOC | -11.2
O=C(c1ccco1)N1CCc2ncnc(Oc3cccnc3)c2CC1 | 29
O=C(CCNC(=O)c1ccoc1)Nc1c(F)cccc1F | -16.7
CCc1nnsc1C(=O)N1CCCC(n2nc(C)nc2C)C1 (centres undefined) | -10.75
Cc1nnc([C@H]2C[C@H]3OCC[C@H]3N(S(=O)(=O)N(C)C)C2)o1 | 54.1
Cn1cc(-c2ncnc3c2CCN(CC2CCOC2)CC3)cn1 (centres undefined) | 25.8
CC(C)NC(=O)NCc1cc(-c2ccco2)n(CC(F)(F)F)n1 | 20.4
Cc1cccc(C(=O)N2C[C@@H](OCc3ccncc3)[C@@H]3OCCC[C@@H]32)n1 | -69.9
Cc1oc(-c2cc(F)cc(F)c2)nc1CN1C[C@@H](C)NC[C@@H]1C | -6.61
Cc1ccc2c(n1)N(Cc1ccncc1)CCN(S(C)(=O)=O)C2 | 36.9
O=C(O)[C@@H]1CN(C2CCOCC2)C[C@H]1C1CC1 | 25.1
N#CCCn1cnc2c(F)cc(Br)cc2c1=O | 53.9
O=C(c1ccco1)N1CCC(n2nc(-c3cccs3)ccc2=O)CC1 | 5.11
COCCCN(Cc1ccccn1)Cc1ccnn1C1CCCCO1 (centres undefined) | 34.1
CC(C)C(O)C1(CNC(=O)Nc2ccc(CN3CCOC3=O)cc2)CC1 (centres undefined) | 65.3
COC(=O)c1cc(OCC2CCC2)cc(C(=O)N[C@@H]2CCCNC2)c1 | 58.4
Cc1noc(C)c1-c1cccc(C2CN(CC(=O)N(C)C)CCO2)n1 (centres undefined) | 24.35
CCN1C(=O)CC[C@@H]2[C@H]1CCN2S(=O)(=O)Cc1ccc(C)cc1 | 45.2
